Experimental data: PubChem BioAssay (Tox21)
“And” between values parts separate entries of the source, which are not always exact repeats. Equal values may be shown once. Inconclusive results are not listed. A call without a number means that no potency is given here. Some compounds were tested as several samples or in several runs, with calls that do not always agree. The source made the active and inactive calls. Calls follow the shape of the dose curve; as a rule, active = well fitted cell-killing curve with a large enough effect in the repeat runs; inconclusive = weak or mixed curves, or effect the other way; inactive = flat fitted curve, though single readings scatter.

Experiment: Human pregnane X receptor (PXR) small molecule agonists, qHTS cell viability counter screen (AID 1346977); also: nearly all actives have a fitted effect of over 50% in size
Settings: PXR-Luc HepG2 viability, CellTiter-Fluor, 24 h; series mostly up to 92.4 µM
Text: U.S. Tox21 Program National Center for Advancing Translational Sciences [NCATS] NIH Chemical Genomics Center [NCGC] U.S. Environmental Protection Agency [EPA] National Institutes of Environmental Health Sciences [NIEHS] National Toxicology Program [NTP] U.S. Food and Drug Administration [FDA] Tox21 Assay Overview: The human pregnane X receptor (hPXR) regulates the expression of several drug metabolizing enzymes and induction of these proteins is a major mechanism for developing drug resistance in cancer. One such key enzyme catalyzing the drug metabolism is cytochrome P450 3A4 (CYP3A4). Changes in CYP3A4 expression affect drug metabolism, thereby reducing the therapeutic efficacy and altering toxicological response to a drug and which finally causes adverse drug interaction. To screen Tox21 libraries for compounds that activate hPXR-mediated CYP3A4 gene expression, PXR-Luc HepG2 cells were used. Also cytotoxicity of the compounds was tested in parallel by measuring the cell viability using CellTiter-Fluor assay system in the same wells.
Tox21 Assay Protocol Summary: PXR-Luc HepG2 cells were dispensed at 2,000 per well in 5uL of assay medium containing 5% charcoal-stripped FBS into white solid bottom 1536-well plates (Corning Life Sciences, Corning, NY) using a Multidrop Combi (Thermo Scientific, Waltham, MA) dispenser. The assay plates were incubated at 37 C and 5% CO2 for 5hr, and then 23nL of compounds dissolved in DMSO and positive control were transferred using a Pintool station (Wako, San Diego, CA). The assay plates were incubated at 37C and 5% CO2 for 24hr. For cytotoxicity read, after 23hr incubation at 37C, 1uL CellTiter-Fluor reagent (Promega Corporation, Madison, WI) was added to each well of the assay plates using Flying Reagent Dispenser (FRD, Aurora Discovery, San Diego, CA). After 1hr incubation at 37C and 5% CO2, the fluorescence signal was quantified using a ViewLux plate reader (PerkinElmer, Shelton, CT).
Potency is read from the fitted curve at half-maximal effect.

Structure (SMILES)	Potency
NC=O	inactive
C#C[C@]1(O)CC[C@H]2[C@@H]3CCc4cc(OC)ccc4[C@H]3CC[C@@]21C	inactive
Nc1ncnc2nc[nH]c12	inactive
OC[C@H]1O[C@@H]2O[C@H]3[C@H](O)[C@@H](O)[C@@H](O[C@H]4[C@H](O)[C@@H](O)[C@@H](O[C@H]5[C@H](O)[C@@H](O)[C@@H](O[C@H]6[C@H](O)[C@@H](O)[C@@H](O[C@H]7[C@H](O)[C@@H](O)[C@@H](O[C@H]8[C@H](O)[C@@H](O)[C@@H](O[C@H]1[C@H](O)[C@H]2O)O[C@@H]8CO)O[C@@H]7CO)O[C@@H]6CO)O[C@@H]5CO)O[C@@H]4CO)O[C@@H]3CO	inactive
COc1ccc(OC)c(C(O)CNC(=O)CN)c1 (stereo not given)	inactive
Cc1ncc[nH]1	inactive
c1cc(N(CC2CO2)CC2CO2)ccc1OCC1CO1 (stereo not given)	61.1 µM (active)
CCCC(=O)O	inactive
COC(=O)C1=C(C)NC(C)=C(C(=O)OCCN(C)Cc2ccccc2)C1c1cccc([N+](=O)[O-])c1 (stereo not given)	27.1 µM (active) and 26.6 µM (active)
C/C=C/C(=O)O	inactive
CCCCC(CC)COC(=O)c1ccc(N(C)C)cc1 (stereo not given)	inactive
COC(=O)c1ccccc1	inactive
Nc1ccc(Nc2ccccc2)cc1	30.3 µM (active) and 39.8 µM (active) and 30.6 µM (active)
C#C[C@]1(O)CC[C@H]2[C@@H]3CCC4=Cc5oncc5C[C@]4(C)[C@H]3CC[C@@]21C	inactive
CCC(C)CO (stereo not given)	inactive
c1cc(-c2ccncc2)ccn1	inactive
Cc1[nH]c(=O)c(C#N)cc1-c1ccncc1	inactive
CC(C)CC(C)(O)C#CC(C)(O)CC(C)C (stereo not given)	31.6 µM (active) and inactive
CC(=O)c1ccccn1	inactive
CN(C)CCC=C1c2ccccc2CCc2ccccc21	44.7 µM (active) and 48.6 µM (active) and 26.6 µM (active)

Structure (SMILES)	Potency
O=C(Nc1ccc([N+](=O)[O-])cc1Cl)c1cc(Cl)ccc1O	1.22 µM (active) and 1.46 µM (active)
CN(C)CCN(Cc1cccs1)c1ccccn1	inactive
CCCCOCCOCCOCCO	inactive
CCCCNS(=O)(=O)c1ccccc1	inactive
O=C(/C=C/c1ccccc1)OCc1ccccc1	inactive
O=C(COc1ccc(Cl)cc1)N1CCN(Cc2ccc3c(c2)OCO3)CC1	inactive
CC1=CCC(C(C)(C)O)CC1 (stereo not given)	inactive
O=CCc1ccccc1	inactive
Clc1nc(Cl)c(Cl)c(Cl)c1Cl	inactive
CCCCOCCOCCO	inactive
CCC(C)(O)CCCC(C)C (stereo not given)	inactive
Brc1cc(Oc2cc(Br)c(Br)c(Br)c2Br)c(Br)c(Br)c1Br	inactive
CCCCC(CC)COCC1CO1 (stereo not given)	inactive
Nc1ccc(S(=O)(=O)Nc2cnc3ccccc3n2)cc1	inactive
COc1ccccc1/C=C/C=O	inactive
c1ccc(Nc2ccccc2)cc1	inactive
O=C(O)c1ccccc1Nc1cccc(C(F)(F)F)c1	inactive
CCC(C)OC(=O)c1ccc(O)cc1 (stereo not given)	inactive
C=C(C)C(=O)OCCOC(=O)C(=C)C	inactive
Cc1ccc2c(n1)Oc1ccc(C(C)C(=O)OCC(=O)N(C)C)cc1C2 (stereo not given)	inactive
